Screens as filed in PubChem BioAssay.
Sampled rows, rich in hits. Any-hit rate of the full collection: about 1.6%.
gsp ag = agonists of gsp mutant (McCune-Albright syndrome); gsp mutant cells, cAMP HTRF, 30 min; Potency, µM (highest dose often 76.9 µM), hits mostly activators; 340,000 tested, 0.13% active; active = well fitted activation curve with a large enough effect; inconclusive = small, poorly fitted or top-dose-only effect, or another doubt; inactive = no such curve, though single readings can be large or run the other way; cell line not stated here;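 note: phosphodiesterase inhibitor Ro 20-1724 added with compounds to block cAMP breakdown; nearly all actives have a fitted effect of over 60% in size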
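Cells in DMEM/10% FBS with G418 were pretreated with compounds in DMSO plus […] (300 uM stock) for 30 min at 37C. cAMP was measured by HTRF (cAMP-d2 plus anti-cAMP antibody-K) after 30 min at room temperature.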
FBPA coupling cs = counter-screen for Giardia aldolase inhibitors: coupling enzyme system | activity change, negative = inhibition, % at 58.2 µM, hits read low | 290,000 tested, 0.67% active | AID 2472 | coupling enzyme system counterscreen, AmpLite Red fluorescence; in the data active = activity change below about -30%
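Coupling enzymes only (glyceraldehyde-3-phosphate) + compound, at 57.5 uM final, 10 min RT; add substrate/coupling/AmpLite Red mix, 20 min RT; fluorescence ex 525/em 598 nm. Actives flag coupling-system interference.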
Giardia killer = Giardia lamblia killing. 340,000 tested, 0.15% active. activity change, % at 7.66 µM, hits read low. Giardia lamblia trophozoite viability. AID 540267; in the data active = activity change below about -80%; inconclusive = between about -30% and that limit;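 note: parasites exposed to compound for two days anaerobically before the ATP read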
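Giardia lamblia trophozoites (100 cells/well) were incubated with compounds for 48 h at 37 deg C under anaerobic conditions. Viability was read as ATP content by one-step luminescence after 15-30 min at room temperature.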
RXFP1 antagonist = antagonists of human relaxin receptor RXFP1; activity change, negative = inhibition, % at 57.5 µM; Q9HBX9; 350,000 tested, 0.59% active; HEK293-RXFP1, relaxin-stimulated cAMP HTRF, 30 min; stronger effect = lower value;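 active = activity change of -60% or lower, but not beyond a set lower limit; inconclusive = change between -60% and -40%, or beyond the set limit; inactive = change above -40%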
Target sequence (Q9HBX9 whole entry, looked up): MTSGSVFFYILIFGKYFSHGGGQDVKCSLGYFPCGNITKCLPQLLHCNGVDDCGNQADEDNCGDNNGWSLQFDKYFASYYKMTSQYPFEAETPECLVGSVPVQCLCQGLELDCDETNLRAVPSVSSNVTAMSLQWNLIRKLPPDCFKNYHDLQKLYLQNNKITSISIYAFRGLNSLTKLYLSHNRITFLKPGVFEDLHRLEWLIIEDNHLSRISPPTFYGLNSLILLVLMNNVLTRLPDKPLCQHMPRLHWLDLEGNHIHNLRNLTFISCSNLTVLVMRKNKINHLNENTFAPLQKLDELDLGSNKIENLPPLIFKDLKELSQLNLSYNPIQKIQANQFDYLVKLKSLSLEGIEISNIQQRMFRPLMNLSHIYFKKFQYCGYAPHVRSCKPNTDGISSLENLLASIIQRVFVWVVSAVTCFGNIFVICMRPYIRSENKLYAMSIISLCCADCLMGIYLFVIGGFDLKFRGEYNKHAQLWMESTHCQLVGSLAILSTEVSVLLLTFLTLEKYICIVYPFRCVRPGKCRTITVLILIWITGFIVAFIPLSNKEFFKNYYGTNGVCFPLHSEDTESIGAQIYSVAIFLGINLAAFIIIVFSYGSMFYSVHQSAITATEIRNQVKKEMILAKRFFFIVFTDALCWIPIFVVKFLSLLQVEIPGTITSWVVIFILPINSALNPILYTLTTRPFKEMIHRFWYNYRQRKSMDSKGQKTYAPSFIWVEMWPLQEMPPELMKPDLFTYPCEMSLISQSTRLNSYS
gsp antag = antagonizes gsp, the McCune-Albright syndrome mutation; 340,000 tested, 0.4% active; gsp-mutant cells, cAMP HTRF, 30 min; AID 624288; Potency, µM (top dose mostly 76.9 µM), most hits filed as inhibitors; calls by dose curve; cell line not stated here;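 note: intracellular cAMP measured with PDE inhibitor Ro 20-1724 present during compound exposure; nearly all actives have a fitted effect of over 65% in size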
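Cells, 2000/well, grown 16–24 h in DMEM 10% FBS with 0.5 mg/ml G418, then compounds plus […] (300 uM addition stock), 30 min at 37C. cAMP read by HTRF (cAMP-d2 and anti-cAMP antibody-K in lysis buffer) after 30 min RT.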
RXFP1 ag = activates the human relaxin receptor RXFP1. Q9HBX9. HEK293T-RXFP1 cAMP TR-FRET, 30 min; response scale: percent of porcine relaxin response, buffer zero. Potency, µM (highest dose often 57.5 µM), usual class: activators. 370,000 tested, 0.3% active; active = well fitted activation curve with a large enough effect; inconclusive = small, poorly fitted or top-dose-only effect; note: nearly all actives have a fitted effect of over 60% in size
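cAMP rise read by TR-FRET after 30 min, 37C compound exposure (up to 58 uM) in RXFP1-transfected HEK293 cells with Ro 20174 present. EC50 from Hill-equation fits, with 29 nM porcine relaxin as 100% and buffer as basal.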
Large screens that a line does not name were inactive; ! = a repeat was not active.

COc1ccc(NC(=O)OCCn2c([N+](=O)[O-])cnc2C)cc1	Giardia killer -87
N#Cc1c(-c2ccco2)nc(SCc2ccc(F)cc2)[nH]c1=O	gsp ag inconclusive, RXFP1 ag 25µM
CCCCS(=O)(=O)c1oc(-c2ccc(F)cc2)nc1S(=O)(=O)c1ccccc1	RXFP1 antagonist -80.7 (no result: gsp ag, FBPA coupling cs, Giardia killer, gsp antag)
CC(C)S(=O)(=O)c1oc(-c2cccs2)nc1S(=O)(=O)c1ccc(F)cc1	RXFP1 antagonist -78.8 (no result: gsp ag, FBPA coupling cs, Giardia killer, gsp antag)
Cc1cccc(-n2c3nc(=O)[nH]c(=O)c-3cc3cc([N+](=O)[O-])ccc32)c1	gsp ag inconclusive (no result: RXFP1 antagonist)
O=c1oc2cc(O)c(Cl)cc2c2ccccc12	gsp ag 2.2µM, RXFP1 ag 11µM
Cc1ccc2nc(SCC(=O)N/N=C/c3ccco3)cc(C)c2c1	none
O=C(/C=C/c1ccc([N+](=O)[O-])s1)N1CCCC1	Giardia killer -86.9
OCc1nc2ccccc2n1Cc1c(F)cccc1Cl	none
Cc1ccc(S(=O)(=O)N2CCOCC2)cc1NC(=O)COc1ccc(C(=O)c2ccccc2)cc1	gsp ag 7.9µM, gsp antag 25µM (no result: FBPA coupling cs)
CCCC[n+]1ccn(C2=C([O-])c3ccccc3C(=O)/C2=N\S(=O)(=O)c2ccccc2)c1	none (no result: FBPA coupling cs)
Cc1cc(SCC(=O)N/N=C/c2ccc(O)cc2O)nc2ccccc12	gsp ag inconclusive, gsp antag 35.5µM
CC(C)C(=O)Nc1ccc(NC(=O)c2cccs2)cn1	FBPA coupling cs -43.5
Cc1cc2nc(-c3ccc(SCC(=O)NC(C)C)nc3)[nH]c2cc1C	none (no result: gsp ag, Giardia killer, RXFP1 antagonist, gsp antag)
COc1ccc(C(=O)NCc2ccc3c(c2)CCN3C(C)=O)c(OC)c1	none (no result: gsp ag, FBPA coupling cs, Giardia killer, gsp antag)
O=C(c1cccs1)N1CCN(c2nnc(-c3ccccc3)c3ccccc23)CC1	none
CCCCc1cc2c(cn1)=C(OC(=O)c1ccco1)C(C)(OC(=O)CC)C(=O)C=2 (stereo not given)	none (no result: gsp ag, Giardia killer, RXFP1 antagonist, gsp antag, RXFP1 ag)
CC1(C)C=C2C(=NN(c3ccccc3)C(N)=C2C#N)CO1	gsp ag inconclusive, FBPA coupling cs -62
N#CCC(=O)c1ccccc1Oc1ccc(Cl)cc1	none
O=c1c2ccccc2[nH]c(=S)n1Cc1ccc2c(c1)OCO2	RXFP1 ag inconclusive
O=C(Nc1cc(Cl)ccc1O)c1snnc1-c1ccccc1	gsp antag 22µM
O=C(NC(=S)Nn1cnc2c(cnn2-c2ccccc2)c1=O)c1ccc(Oc2ccccc2)cc1	none (no result: RXFP1 antagonist)
O=C(CSc1ccccc1[N+](=O)[O-])NC1CCS(=O)(=O)C1 (stereo not given)	none
CCOc1ccccc1C(=O)Nc1ccc(S(=O)(=O)Nc2cc(OC)nc(OC)n2)cc1	gsp ag 20µM, RXFP1 ag inconclusive (no result: FBPA coupling cs)
O=C(O)c1cccnc1C(=O)O	FBPA coupling cs -63 (no result: gsp ag, RXFP1 antagonist)
CC(=O)N1CCN(c2ccc(NCc3ccc4c(c3)OCO4)cc2)CC1	FBPA coupling cs -33
O=C(/C=C/c1ccc([N+](=O)[O-])s1)N1CCCCC1	Giardia killer -82.0
COc1cc(C(=O)Nc2ccc3oc(-c4cccnc4)nc3c2)cc(OC)c1OC	none
COC(=O)CCC(=O)OC1(C)C(=O)C=C2C=C(C3CC3)N(c3cccc(C#N)c3)C=C2C1=O (stereo not given)	gsp ag inconclusive, FBPA coupling cs -32! (no result: RXFP1 antagonist)
CCCSc1cc(NCCOC(=O)CCC)c([N+](=O)[O-])c2nonc12	none
O=[N+]([O-])c1cc2oc3c(c2c(C=NCc2ccccc2)c1O)CCCC3	none
COC(=O)c1ccc(O)cc1	none
Cc1cc(NC(=O)CSc2nc3ccccc3n2CCC#N)no1	Giardia killer inconclusive, gsp antag 10µM
Cc1ccc(C(=O)Nc2ccc(SC(F)F)cc2)s1	RXFP1 antagonist -73.4 (no result: gsp antag)
CC(C)OC(=O)c1cc(C(=O)OC(C)C)cc([N+](=O)[O-])c1	RXFP1 antagonist -71 (no result: gsp ag, FBPA coupling cs, Giardia killer, gsp antag, RXFP1 ag)
O=C1c2ccccc2C(=O)c2c1ccc(C(=O)N1CCCCC1)c2NCCO	none
S=c1c2c(nc3nc[nH]n13)CCC2	FBPA coupling cs -36, Giardia killer inconclusive
Cc1ccc(N2CCN(C(=O)C3CCCN(c4ncnc5c4nc4n5CCCCC4)C3)CC2)c(C)c1 (stereo not given)	none (no result: FBPA coupling cs)
O=C(O)CSc1cc(NS(=O)(=O)c2ccc(Br)cc2)c2ccccc2c1O	FBPA coupling cs -44
O=C(NCCCN1CCOCC1)c1sc2cc([N+](=O)[O-])ccc2c1Cl	FBPA coupling cs -60
COc1ccc(C(=O)C2CCCN(Cc3cnc(N4CCOCC4)s3)C2)cc1F (stereo not given)	none
Cc1ccc(Cl)cc1N1CCN(C(=O)c2cccn2-c2nnc(N3CCCC3)s2)CC1	RXFP1 antagonist -83 (no result: gsp ag, FBPA coupling cs, Giardia killer, gsp antag)
O=C(NCCCCCCNC(=O)OCc1ccccc1)OCc1ccccc1	none (no result: FBPA coupling cs, RXFP1 ag)
C[C@H]1O[C@H](O[C@H]2[C@H](O[C@@H]3CC[C@@]4(C)C(CC[C@]5(C)C4CC=C4[C@@H]6CC(C)(C)CC[C@]6(C(=O)O[C@@H]6O[C@H](CO)[C@@H](O)[C@H](O)[C@H]6O)CC[C@]45C)C3(C)C)O[C@H](C(=O)O)[C@@H](O)[C@@H]2O)[C@@H](O)[C@@H](O)[C@@H]1O (stereo not given in full)	none (no result: FBPA coupling cs)
COC1=C2C[C@@H](C)C[C@H](OC)[C@H](O)[C@@H](C)/C=C(\C)[C@H](OC(N)=O)[C@@H](OC)/C=C\C=C(/C)C(=O)NC(=CC1=O)C2=O	FBPA coupling cs -65.0 (no result: gsp ag, Giardia killer, RXFP1 antagonist, gsp antag, RXFP1 ag)
Brc1cc2c(cc1C1Nc3ccccc3C3C=CCC31)OCO2 (stereo not given)	none
CC1OC(OC2C(CO)OC(OCC3OC(OC(=O)[C@@]45CCC(C)(C)C[C@@H]4C4=CC[C@@H]6[C@@]7(C)CCC(OC8OCC(O)C(O)C8OC8OC(C)C(O)C(O)C8O)[C@@](C)(CO)C7CC[C@@]6(C)[C@]4(C)CC5)C(O)C(O)C3O)C(O)C2O)C(O)C(O)C1O (stereo not given in full)	gsp antag 40µM (no result: gsp ag, FBPA coupling cs, RXFP1 antagonist, RXFP1 ag)
COC(=O)N[C@H](c1ccccc1)C(C(C)=O)C(=O)OC (stereo not given in full)	none (no result: gsp ag, Giardia killer, RXFP1 antagonist, gsp antag, RXFP1 ag)
COc1ccc(C(CNC(=O)COc2ccc(Cl)c(C)c2)N2CCCCC2)cc1 (stereo not given)	none
CC(=O)N1CCN(C(=O)CCc2nc3ccccc3c(=O)[nH]2)CC1	none
COc1ccc(-n2c(=S)[nH]c3c(sc(=S)n3-c3ccccc3)c2=O)c(OC)c1	none
Cc1cc2nc3c(=O)[nH]c(=O)nc-3n(CC(O)C(O)C(O)CO)c2cc1C (stereo not given)	FBPA coupling cs -33! (no result: gsp ag, Giardia killer, RXFP1 antagonist, gsp antag, RXFP1 ag)
Cc1csc(N=Cc2ccc([N+](=O)[O-])o2)n1	none (no result: FBPA coupling cs, Giardia killer, gsp antag, RXFP1 ag)
Cc1nn(Cc2ccc(Cl)c(Cl)c2)c(C)c1NC(=O)c1cc(-c2ccco2)on1	gsp antag 32µM
CN1CCN(C(=S)C(=O)Nc2ccc(Br)cc2)CC1	FBPA coupling cs -36.6
O=C(/C=C/c1ccc([N+](=O)[O-])s1)N1CCN(c2ccccc2)CC1	Giardia killer inconclusive
